We go through 40 compounds from PubChem BioAssay (NCI).

Several values for one entry are separate records, joined by “and”; a condition that tells them apart may be missing. Identical values can stand only once. About 83,000 compounds went through this panel and 20% of them were active in at least one assay; those are over-represented in the sample as a whole.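 Treatment: one concentration, 48 hours, 96-well format. Scoring: percent growth, with anything below 10 considered active.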 Values without a mark were called inactive.

This test has as its system EKVX NSCLC. Nature of the test: NCI-60 one-dose screen, 48 h (100 = growth as untreated, 0 = no growth, -100 = all killed). As to conditions: 10 µM unless noted. The protocol: Growth inhibition of the EKVX human Non-Small Cell Lung tumor cell line is measured as a screen for anti-cancer activity. Cells are grown in 96 well plates and exposed to the test compound for 48 hours. Compounds are tested at a single concentration, which is 10^-5 M for most compounds. The reported endpoint is percent growth (GI% or GIPRCNT), where numbers from 0 - 100% represent growth inhibition, and numbers from -100% - 0 represent cell death. For example, a value of 40 represents 60% growth inhibition. A value of 0 means no net growth occurred over the course of the experiment. A value of -40 indicates 40% of cells at the beginning of the experiment died by the end of the experiment. A value of -100 means all cells are dead at the end of the experiment.
NCI-60 Human Tumor Cell Lines Screen was performed using the standard one-dose NCI protocol, which is described in more detail at https://dtp.cancer.gov/discovery_development/nci-60/default.htm.
Compounds with GIPRCNT values below 10 were considered active. Activity score was based on GIPRCNT using the following formula: […]
Score is 0 for GIPRCNT values of 100 or above, 50 for GIPRCNT values of 0, and 100 for GIPRCNT values of -100.
As for `Cc1cc(NC(=O)NC(=O)c2ccccc2N(C)C)ccc1Oc1ncc(Br)cn1`, the growth is 47.7% and 42.5%.

`CC(C)(C)OC(=O)CC1(O)CCCCC1`: the growth was 102%.

For `O=C(c1ccncc1)c1c(Cc2ccccc2)ccc2ccccc12`, the growth is 66.5%.

Regarding `Cc1nc2c(=O)[nH]c(=S)[nH]c2[nH]c1=O`, the growth is 102% and 109%.

As to `Cc1ccc(NC(=S)N/C=C(\c2ccccc2)S(=O)Cc2ccccc2)c(C)c1` (stereo not given), the growth is 86.7%.

For the compound `COc1ccc(COC=O)cc1`, the growth was 109%.

For `COC(=O)c1nc(N)nc(C(=O)OC)c1C(=O)c1cccc2ccccc12`, the growth was 103%.

`COC(=O)c1nc(=S)[nH]c(C(=O)OC)c1C(=O)c1ccccc1`: the growth is 107%.

With `S=c1ccc2ccccc2[nH]1`, the growth was 107% and 103%.

With `CCN(CC)C(CC(=O)c1ccccc1)C(=O)c1ccccc1` (stereo not given), the growth was 98.2%.

`NC(=O)Cc1nc(O)cc(=O)[nH]1`: the growth is 103%.

For `O=C1C2=C(Nc3cc(Cl)ccc3N2)OC1c1c[nH]c2ccc(COc3ccccc3)cc12` (stereo not given), the growth was 55%.

In the case of `COc1ccc(CCN=Cc2ccc(Cl)cc2)cc1OC`, the growth was 111%.

For the compound `O=C1c2ccccc2CN1c1ccccc1`, the growth was 113%.

On to `CC(C)(C)OC(=O)c1ccc(NCc2cc(O)ccc2O)cc1`, for which the growth was 50.1%.

In the case of `CSc1nc(N)c(N)c(N)n1`, the growth is 105%.

For `CCc1ccccc1-n1[nH]c(C)c(C=N)c1=O`, the growth was 104%.

Turning to `CC(=O)Nc1cscc1NC(C)=O`, the growth was 73.2%.

Turning to `C=CCN1C(=O)c2ccccc2C1=O`, the growth was 104%.

Turning to `N#Cc1c[nH]n2ccnc12`, the growth is 90.3%.

Regarding `O=[N+]([O-])c1ccc(NC2CCCCC2)nc1`, the growth was 101% and 106%.

In the case of `O=C(OCc1ccccc1)c1ccccc1`, the growth was 101% and 104%.

`COC1C(OC(N)=O)C(O)C(Oc2ccc3c(O)c(NC(=O)c4ccc(O)c(CC=C(C)C)c4)c(=O)oc3c2C)OC1(C)C` (stereo not given): the growth is 109%.

Consider `O=C(NC(CSSCC(NC(=O)OCc1ccccc1)C(=O)O)C(=O)O)OCc1ccccc1` (stereo not given), for which the growth was 94.8%.

For the compound `COc1ccc(/C=N/Nc2nc3ccccc3s2)cc1`, the growth was 67.4%.

For the compound `COc1ccc([N+](=O)[O-])cc1OC`, the growth is 98.6% and 102%.

`OC(CC(c1ccccc1)c1cccc2ccccc12)(c1ccccc1)c1ccccc1` (stereo not given): the growth was 79.8% and 54.9%.

Take `COc1cc(NCCCCCCCNC(C)C)c2nccc(C)c2c1`: the growth is 82.9% and 50.6%.

On to `O=C(N=C1C(=O)C2(CCCCC2)C2(N=C(c3ccccc3)OC2=O)C12CCCCC2)c1ccccc1` (stereo not given), for which the growth is 70.5%.

Consider `N=C(N=C(N)N)N1CCOCC1`, for which the growth was 103% and 105%.

Turning to `Oc1cccnc1CN1CCOCC1`, the growth is 105% and 91.9%.

`O=[N+]([O-])c1cccc2ccc(N/N=C/c3ccccc3O)nc12`: the growth is 78.8% and 82.1%.

For the compound `Cc1cc(=NO)cc(C)n1O`, the growth was 105%.

With `O=C1c2cccnc2-c2ncccc21`, the growth was 99.6% [100 µM].

Turning to `CS/C(=C\c1ccc(C(=O)c2ccc(C)cc2)n1C)S(C)=O` (stereo not given), the growth is 63.8% [100 µM].

`CC1=CC(=O)c2cccc(NC3=NCCO3)c21`: the growth was 98.9%.

Regarding `CN(C)c1ccc(C(=N)c2ccc(N(C)C)cc2)cc1`, the growth was 58% and 48.4%.

As for `COc1cc2c(cc1O)C(=O)CCCC2`, the growth is 81.6%.

`O=C(O)c1c2c(nc3ccccc13)Cc1ccccc1-2`: the growth was 104% and 72.5%.

Consider `CCOC(=O)c1ccc(C(=N)N)cc1`, for which the growth is 103%.
